Inconclusive results are not listed. Active and inactive are the calls of the source. Unless noted, calls come from the whole dose curve; as a rule, active = well fitted curve in the direction sought with a large enough effect in the repeat runs; inconclusive = weak or mixed curves; inactive = no such curve, though single readings can be large; an effect the other way counts as inactive or inconclusive.
Tests used:
[1] = qHTS assay for small molecule agonists of the p53 signaling pathway - cell viability (AID 651633; calls by dose curve; note: nearly all actives have a fitted effect of over 30% in size; note: potency is the fitted concentration of half-maximal effect;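 for activity change, negative = cytotoxicity: p53RE-bla HCT reporter cells with a stable beta-lactamase p53 reporter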)
How it was run: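 Viability counter-read: CellTiter-Glo luminescence (30 min, room temperature) in the same p53RE-bla plates. These plates had been exposed to compounds for 16 h at 37 C.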

[2] = qHTS assay for small molecule disruptors of the mitochondrial membrane potential - cell viability (AID 720634; calls by dose curve; note: nearly all actives have a fitted effect of over 20% in size; note: potency is the fitted concentration of half-maximal effect;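 for activity change, negative = cytotoxicity: human HepG2 liver cancer cells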)
How it was run: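 ATP-based luminescent viability readout (CellTiter-Glo, 30 min, room temperature) in HepG2 cells multiplexed with the m-MPI membrane potential dye; compound exposure lasted 1 hr at 37 C.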

[3] = qHTS assay for small molecule disruptors of the mitochondrial membrane potential (AID 720635); note: potency is the fitted concentration of half-maximal effect
How it was run: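 Mitochondrial membrane potential tracked with Mito-MPS dye, red aggregates (ex 540/em 590 nm) against green monomers (ex 490/em 535 nm). Compound treatment 1 hr at 37C, dye 30 min in HepG2.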

[4] = qHTS assay to test for compound auto fluorescence at 590 nm (red) in HepG2 cells (AID 720674)
How it was run: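 Red autofluorescence (Ex/Em 540/590 nm, Rose Bengal sodium equivalents) was measured in HepG2 cells, 2,000 per well in MEM plus 10% FBS, plated overnight at 37 C. Readings were taken 1 hr after adding 23 nL compound or DMSO, at 37 C and 5% CO2.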

[5] = qHTS assay to test for compound auto fluorescence at 535 nm (green) in HepG2 cells (AID 720675)
[6] = qHTS assay to test for compound auto fluorescence at 590 nm (red) in HEK293 cells (AID 720679)
How it was run: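 We plated HEK293 cells in 10% dialyzed FBS medium, let them adhere for 4-5 hr, then added 23 nL compound. Overnight at 37C and 5% CO2 preceded fluorescence measurement at 540/590nm.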

[7] = qHTS assay to test for compound auto fluorescence at 535 nm (green) in HEK293 cells (AID 720680)
[8] = qHTS assay to test for compound auto fluorescence at 460 nm (blue) in HEK293 cell free culture (AID 720681); note: potency is the fitted concentration of half-maximal effect
How it was run: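 Blue fluorescence (Ex 405/Em 460 nm, triamterene-equivalent) was read immediately after pin transfer of compound or DMSO into medium (DMEM, 10% FBS) without cells.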

[9] = qHTS assay to test for compound auto fluorescence at 535 nm (green) in HEK293 cell free culture (AID 720682)
How it was run: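 Intrinsic compound fluorescence is measured in culture medium containing 10% FBS, with excitation at 485 nm and detection at 535 nm, referenced to fluorescein.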

[10] = qHTS assay to test for compound auto fluorescence at 590 nm (red) in HEK293 cell free culture (AID 720683)
How it was run: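 Red-channel autofluorescence of compounds in culture medium (DMEM, 10% FBS), no cells, measured at 540/590 nm. Rose Bengal sodium is the reference fluorophore for equivalence.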

[11] = qHTS assay to test for compound auto fluorescence at 590 nm (red) in HepG2 cell free culture (AID 720684)
How it was run: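 Cell-free; medium MEM + 10% FBS; compound or DMSO added by pintool; read Ex 540/Em 590 nm; Rose Bengal sodium as red reference fluorophore.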

[12] = qHTS assay to test for compound auto fluorescence at 460 nm (blue) in HepG2 cell free culture (AID 720685); note: potency is the fitted concentration of half-maximal effect
How it was run: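 Cell-free plates of MEM plus 10% FBS received 23 nL compound or DMSO vehicle; blue-channel (405/460 nm) intensity scored against triamterene as reference fluorophore.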

[13] = qHTS assay to test for compound auto fluorescence at 535 nm (green) in HepG2 cell free culture (AID 720686)
[14] = qHTS assay to test for compound auto fluorescence at 460 nm (blue) in HepG2 cells (AID 720687); note: potency is the fitted concentration of half-maximal effect
How it was run: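 Blue-channel autofluorescence (Ex/Em 405/460 nm, triamterene-equivalent) was measured after 1 hr compound exposure at 37 C, 5% CO2. Cells were HepG2, plated overnight at 37 C in MEM plus 10% FBS.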

[15] = qHTS assay for small molecules that induce genotoxicity in human embryonic kidney cells expressing luciferase-tagged ATAD5 - cell viability (AID 651634; calls by dose curve; note: nearly all actives have a fitted effect of over 25% in size; note: potency is the fitted concentration of half-maximal effect)
How it was run: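 After 15.5 hr incubation with compound at 37C, 5% CO2, HEK293T ATAD5-luciferase cells received CellTiter-Fluor reagent; fluorescence intensity was quantified following 30 min at 37C.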

[16] = qHTS assay to test for compound auto fluorescence at 460 nm (blue) in HEK293 cells (AID 720678); note: potency is the fitted concentration of half-maximal effect
How it was run: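 Triamterene serves as the blue fluorophore standard. Compound signal at 405/460 nm is read in HEK293 wells (2,000 cells, 10% dialyzed FBS) after overnight treatment at 37C.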

[17] = target: Glucocorticoid receptor (Homo sapiens) (UniProt P04150); experiment: qHTS assay to identify small molecule agonists of the glucocorticoid receptor (GR) signaling pathway (AID 720691; active = well fitted activation curve with a large enough effect in the signal ratio in the repeat runs, not every such curve was filed as active; the % refers to the signal ratio); conditions: GR-bla HeLa, beta-lactamase reporter ratio, 18 h; activation: at 62.4 µM (top of the series)
How it was run: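 Cells: GR-bla HeLa, endogenous GR with stably integrated GRE-beta-lactamase reporter. Treatment 18 h, 37 C, compounds delivered in DMSO. Detection via LiveBLAzer B/G FRET substrate, 2 h RT, fluorescence intensity.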

[18] = target: Glucocorticoid receptor (Homo sapiens) (UniProt P04150); experiment: qHTS assay to identify small molecule antagonists of the glucocorticoid receptor (GR) signaling pathway (AID 720692; active = well fitted inhibition curve with a large enough effect in the signal ratio in the repeat runs, not every such curve was filed as active; the % refers to the signal ratio)
How it was run: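 Quantitative HTS in antagonist format: HeLa cells expressing endogenous GR and a stably integrated GRE-bla reporter, stimulated with 5 nM dexamethasone (final) alongside test compounds for 18 h.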
% is set by controls: 0 for no effect and ±100 for the full control effect; tags give direction and shape of the fitted curve or compound fluorescence and quenching.

Chain of Glucocorticoid receptor (Homo sapiens) (P04150 whole entry, looked up): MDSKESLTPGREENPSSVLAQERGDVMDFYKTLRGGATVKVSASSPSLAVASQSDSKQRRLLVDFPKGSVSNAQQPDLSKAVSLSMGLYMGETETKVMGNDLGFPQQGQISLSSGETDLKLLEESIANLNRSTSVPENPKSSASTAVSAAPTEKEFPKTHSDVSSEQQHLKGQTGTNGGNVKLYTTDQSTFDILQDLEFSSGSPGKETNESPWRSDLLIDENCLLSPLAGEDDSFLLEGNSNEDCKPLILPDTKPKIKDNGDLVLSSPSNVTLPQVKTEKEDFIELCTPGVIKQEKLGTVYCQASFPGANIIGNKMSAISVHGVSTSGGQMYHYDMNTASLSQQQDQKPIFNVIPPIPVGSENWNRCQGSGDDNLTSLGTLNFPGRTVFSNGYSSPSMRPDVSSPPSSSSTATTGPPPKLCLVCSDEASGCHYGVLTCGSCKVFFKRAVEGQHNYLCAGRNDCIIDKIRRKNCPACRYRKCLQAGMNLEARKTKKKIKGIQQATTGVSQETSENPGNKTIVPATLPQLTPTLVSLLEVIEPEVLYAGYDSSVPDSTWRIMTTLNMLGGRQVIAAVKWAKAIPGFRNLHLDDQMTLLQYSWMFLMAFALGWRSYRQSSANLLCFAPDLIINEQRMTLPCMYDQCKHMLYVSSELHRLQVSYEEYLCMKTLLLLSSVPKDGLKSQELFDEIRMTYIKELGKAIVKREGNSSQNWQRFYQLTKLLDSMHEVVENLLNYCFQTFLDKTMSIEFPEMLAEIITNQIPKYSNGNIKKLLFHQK

CNN
inactive: Potency [1] | Potency [2] | Potency [3] | outcome [4] | Potency [5] | outcome [6] | outcome [7] | Potency [8] | outcome [9] | outcome [10] | outcome [11] | Potency [12] | Potency [13] | Potency [14]

O.O.O.O.O.O.O=S(=O)([O-])[O-].[Ni+2]
inactive: Potency [15] | Potency [2] | Potency [5] | Potency [16] | outcome [6] | outcome [7] | Potency [8] | outcome [9] | outcome [10] | outcome [11] | Potency [12] | Potency [13] | Potency [14]

CCCCn1cc[n+](C)c1 (tested in a mixture with another compound)
inactive: Potency [15] | Potency [2] | Potency [3] | outcome [4] | Potency [5] | outcome [6] | outcome [7] | Potency [8] | outcome [9] | outcome [10] | outcome [11] | Potency [12] | Potency [13] | Potency [14]

N#Cc1sc2c(=O)c3ccccc3c(=O)c=2sc1C#N
inactive: outcome [4] | Potency [5] | Potency [16] | outcome [6] | outcome [7] | Potency [8] | outcome [9] | outcome [10] | outcome [11] | Potency [12] | Potency [13] | Potency [14]
active: Potency [1] 5.45 µM | Potency [2] 24.3 µM | Potency [3] 24.3 µM

CCOP(=O)(Sc1ccccc1)Sc1ccccc1
inactive: Potency [15] | Potency [2] | outcome [4] | Potency [5] | Potency [16] | outcome [7] | Potency [8] | outcome [9] | outcome [10] | outcome [11] | Potency [12] | Potency [13] | Potency [14] | Potency [17] | Potency [18]

CC(Cc1ccc(O)cc1)NCC(O)c1cc(O)cc(O)c1 (centres undefined)
inactive: Potency [15] | Potency [2] | Potency [3] | outcome [4] | Potency [5] | outcome [6] | outcome [7] | Potency [8] | outcome [9] | outcome [10] | outcome [11] | Potency [12] | Potency [13] | Potency [14] | Potency [17] | Potency [18]

C#CCC1=C(C)C(OC(=O)C2C(C=C(C)C)C2(C)C)CC1=O (centres undefined)
active: Potency [3] 60.7 µM
inactive: Potency [15] | outcome [4] | Potency [5] | Potency [16] | outcome [6] | outcome [7] | Potency [8] | outcome [9] | outcome [10] | outcome [11] | Potency [12] | Potency [13] | Potency [14]

NC1CCC(CC2CCC(N)CC2)CC1 (centres undefined)
inactive: Potency [1] | Potency [2] | Potency [3] | outcome [4] | Potency [5] | Potency [16] | outcome [6] | outcome [7] | Potency [8] | outcome [9] | outcome [10] | outcome [11] | Potency [12] | Potency [13] | Potency [14] | Potency [17] | Potency [18]

[Cl-].[Cl-].[Cl-].[Yb+3]
inactive: Potency [15] | outcome [4] | Potency [5] | outcome [7] | Potency [8] | outcome [10] | outcome [11] | Potency [12] | Potency [13] | Potency [14]

S=C=NCCc1ccccc1
inactive: Potency [1] | outcome [4] | Potency [5] | Potency [16] | outcome [6] | outcome [7] | Potency [8] | outcome [9] | outcome [10] | outcome [11] | Potency [12] | Potency [13] | Potency [14] | Potency [17]
active: Potency [3] 38.6 µM

CC(=O)[O-].CC(=O)[O-].[Co+2]
inactive: Potency [1] | Potency [15] | Potency [5] | Potency [16] | outcome [6] | outcome [7] | Potency [8] | outcome [10] | outcome [11] | Potency [12] | Potency [13] | Potency [14]

CC(=O)O.CC(=O)O.CC(=O)O.CC(=O)O.CC(=O)O.CC(=O)O.CC(=O)O.O.O.[Cr].[Cr].[Cr]
inactive: Potency [1] | Potency [15] | outcome [4] | Potency [5] | Potency [16] | outcome [7] | Potency [8] | outcome [9] | outcome [10] | outcome [11] | Potency [12] | Potency [13] | Potency [14]

O=c1[nH]c(Cl)c(Cl)cc1Cl
inactive: Potency [1] | Potency [2] | outcome [4] | Potency [5] | Potency [16] | outcome [7] | Potency [8] | outcome [9] | outcome [10] | outcome [11] | Potency [12] | Potency [13] | Potency [14]
active: Potency [3] 54.5 µM

O.O.O.O=C([O-])[C@H]([O-])[C@@H]([O-])C(=O)[O-].O=C([O-])[C@H]([O-])[C@@H]([O-])C(=O)[O-].[K+].[K+].[Sb+3].[Sb+3]
inactive: outcome [4] | Potency [5] | Potency [16] | outcome [6] | outcome [7] | Potency [8] | outcome [10] | outcome [11] | Potency [12] | Potency [13] | Potency [14]

N#Cc1c2ccccc2cc2ccccc12
active: Potency [3] 1.72 µM | Potency [16] 1.26 µM [fluorescent] | Potency [8] 2.51 µM | Potency [12] 2.51 µM [fluorescent] | Potency [14] 2.82 µM [fluorescent]
inactive: Potency [15] | outcome [4] | Potency [5] | outcome [6] | outcome [7] | outcome [10] | outcome [11] | Potency [13]

CC(=O)[O-].CC(=O)[O-].CC(=O)[O-].[Sb+3]
inactive: activity change, negative = cytotoxicity [1] 11.3% [at 8.08 µM] | activity, negative = cytotoxicity [15] 20.6% [at 8.08 µM] | fluorescence, relative to Rose Bengal [4] -0.0388% [at 3.72 µM] | fluorescence, % of fluorescein control [5] -0.114% [at 3.72 µM] | fluorescence, % of triamterene [16] -0.0361% [at 3.72 µM] | fluorescence, % of fluorescent control [6] 0.24% [at 3.72 µM] | fluorescence, % of fluorescein [7] 0.0079% [at 3.72 µM] | fluorescence, % of fluorescent control [8] -0.0273% [at 3.72 µM] | activity change [9] -0.0203% [at 3.72 µM] | fluorescence, % of fluorescent control [10] -0.102% [at 3.72 µM] | fluorescence, % of Rose Bengal [11] 0.0344% [at 3.72 µM] | fluorescence, % of fluorescent control [12] -0.11% [at 3.72 µM] | fluorescence, % of fluorescein control [13] 0.0057% [at 3.72 µM] | fluorescence, % of fluorescent control [14] 0.0192% [at 3.72 µM]

[Cl-].[Cl-].[Sn+2]
inactive: outcome [4] | Potency [5] | Potency [16] | outcome [7] | Potency [8] | outcome [9] | outcome [10] | outcome [11] | Potency [12] | Potency [13] | Potency [14]

CCC[CH2][Sn]([CH2]CCC)([CH2]CCC)[CH2]CCC
inactive: outcome [4] | Potency [5] | Potency [16] | outcome [7] | Potency [8] | outcome [10] | outcome [11] | Potency [12] | Potency [13] | Potency [14]
active: Potency [1] 43.3 µM | Potency [15] 19.3 µM | Potency [3] 4.86 µM

From PubChem BioAssay (Tox21)
